Inconclusive results are not listed. A call without a number means that no potency is given here. Calls of active or inactive are those of the source. Calls come from the whole dose curve.

The experiment in a line: cAMP Responsive Elements (CRE) small molecule agonists, cell-based qHTS assay (AID 1963590). To be noted: CRE-bla HEK293T, beta-lactamase FRET ratio, 3 h; series mostly up to 92.4 µM. The source says:
U.S. Tox21 Program National Center for Advancing Translational Sciences [NCATS] Division of Preclinical Innovation [DPI] U.S. Environmental Protection Agency [EPA] National Institutes of Environmental Health Sciences [NIEHS] National Toxicology Program [NTP] U.S. Food and Drug Administration [FDA] Tox21 Assay Overview: CREB (cyclic-AMP Responsive Element Binding Protein) is a cellular transcription factor. It binds to certain DNA sequences called cAMP Responsive Elements (CRE) and regulates the transcription of the genes. […] This cell line can be used to find agonists/antagonists of the cyclic AMP signaling pathway. The activation of the report gene under culture conditions can be detected by fluorescence intensity. This cell line has been used to screen the Tox21 10K compound library to identify agonists that induce oxidative stress.
Tox21 Assay Protocol Summary: CRE-bla Hek 293T cells were suspended in assay medium (DMEM containing 10% dialyzed FBS, 0.1 mM NEAA, 1 mM sodium pyruvate and 25 mM HEPES) and dispensed at 2,000 cells/5 uL /well into 1536-well black wall/clear bottom plates using a Multidrop Combi (ThermoFisher Scientific, Waltham, MA) dispenser. After the assay plates were incubated at 37 C/5% CO2 for 18 hrs, 23 nL of compounds dissolved in DMSO, positive controls or DMSO only was transferred to the assay plate by a pintool workstation (Kalypsys, San Diego, CA). After the plates were incubated at 37 C/5% CO2 for 3 hrs, 1 uL of LiveBLAzer B/G FRET substrate (Invitrogen, Carlsbad, CA) was added to each well using Bioraptr Flying Reagent Dispenser (FRD, Aurora Discovery, San Diego, CA). The plates were incubated at room temperature for 2 h.
In general terms: In qHTS, concentration-response curves come from the screen itself.
For the molecule `O=C(Cl)c1cccc([N+](=O)[O-])c1`, the Potency entry is “inactive”.
As for `CC(=O)c1ccc(C)cc1`, the entry is “inactive”; as for `Cc1nc([N+](=O)[O-])cn1-c1ccc([N+](=O)[O-])cc1`, “inactive”; as for `CC1=CCCC(C)(C)C12CCC(C)O2` (stereo not given), “inactive”.
As for `COC(=O)C1=C(C)NC(C)=C(C(=O)OCCc2ccc(N3CCN(C(c4ccccc4)c4ccccc4)CC3)cc2)C1c1cccc([N+](=O)[O-])c1` (stereo not given), the entry is “inactive”; as for `O=C(Cl)c1cc(C(=O)Cl)cc(C(=O)Cl)c1`, “inactive”; as for `CC1=NN(c2cc(Cl)c(S(=O)(=O)O)cc2Cl)C(=O)C1N=Nc1ccc(S(=O)(=O)O)cc1` (stereo not given), “inactive”.
As for `CCCCCCC(=O)c1ccccc1`, the entry is “inactive”; as for `CC(=O)Nc1ccc(OC(=O)c2ccccc2OC(C)=O)cc1`, “inactive”; as for `NNC(=O)CP(=O)(c1ccccc1)c1ccccc1`, “inactive”.
Turning to `CCSCC`, the Potency result is “inactive”.
As for `COc1ccc2c(c1)c(CC(=O)OC/C=C(\C)CC/C=C(\C)CCC=C(C)C)c(C)n2C(=O)c1ccc(Cl)cc1`, the entry is “inactive”; as for `CC(=O)CC(=O)Nc1ccc(S(=O)(=O)O)cc1`, “inactive”.
As for `C=C(C)c1cccc(C(=C)C)c1`, the entry is “inactive”; as for `CN1C[C@H]2c3ccccc3Oc3ccc(Cl)cc3[C@@H]2C1`, “inactive”.
To `COC(=O)c1ccccc1OC` belongs “inactive”; to `c1csc(SSc2cccs2)c1`, “inactive”.
As for `COC(=O)[C@@H](N)Cc1ccc(O)c(O)c1`, the Potency result is “inactive”.
To `CN(C)CCN(C)CCO` belongs “inactive”; to `CN(C)CCOc1ccccc1Cc1ccccc1`, “inactive”; to `CCCCCCCCCCC1CO1` (stereo not given), “inactive”.
For the molecule `CC(=O)Oc1cccc(C)c1`, the Potency entry was “inactive”.
To `CC(C)Nc1ccc(NC(C)C)c2c1C(=O)c1ccccc1C2=O` belongs “inactive”; to `Oc1cccc(-c2c3nc(c(-c4cccc(O)c4)c4ccc([nH]4)c(-c4cccc(O)c4)c4nc(c(-c5cccc(O)c5)c5ccc2[nH]5)CC4)C=C3)c1`, “inactive”; to `ClCCOCCOCCCl`, “inactive”.
To `S=c1nccc[nH]1` belongs “inactive”.
As for `O=C=NC1CCC(CC2CCC(N=C=O)CC2)CC1` (stereo not given), the entry is “inactive”; as for `CCCCCCCCCCCCCC(=O)OC`, “inactive”; as for `CCCCCC(CO)CCC` (stereo not given), “inactive”.
As to `Oc1ccc2c(c1)Cc1ccccc1-2`, the Potency result is “inactive”.
As for `CCCOc1ccc2c(c1)CC[C@@H]1[C@@H]2CC[C@]2(C)C(OC)CC[C@@H]12` (stereo not given in full), the entry is “inactive”; as for `CS(=O)(=O)c1ccc([C@@H](O)[C@@H](CF)NC(=O)C(Cl)Cl)cc1`, “inactive”; as for `CC1=CC(=O)CCC1`, “inactive”.
In the case of `CC(C)CCC(=O)CCC(C)C`, the Potency entry was “inactive”.
To `COc1nccnc1CC(C)C` belongs “inactive”; to `Oc1cccc2c(O)cccc12`, “inactive”.
As for `CN(C)CCCN1c2ccccc2CCc2ccc(Cl)cc21`, the entry is “inactive”.
To `Oc1ccc2ccccc2c1` belongs “inactive”; to `O=C(NS(=O)(=O)/C=C/c1cccs1)c1ccc(F)cc1Br`, “inactive”; to `CCCCCCOC(=O)CCCCCCCC(=O)OCCCCCC`, “inactive”.

The record behind these values is PubChem BioAssay (Tox21).
